Assay results from PubChem BioAssay (NCATS).
Several values for one entry are separate records, joined by “and”; a condition that tells them apart may be missing. Identical values can stand only once. Records with an inconclusive call do not appear. Activity calls are given as the source filed them. Calls follow the shape of the dose curve; as a rule, active = well fitted curve in the direction sought with a large enough effect; inconclusive = small, poorly fitted or top-dose-only effect, or another doubt; inactive = no such curve, though single readings can be large; an effect the other way counts as inactive or inconclusive.

Tests used:
[1] = target: Cellular tumor antigen p53 (Homo sapiens) (UniProt P04637); experiment: Primary qHTS for small molecule compounds that upregulate eGFP-tagged delta133p53alpha (in N-terminal) cells. (AID 2060322); conditions: NCI-H358 eGFP-delta133p53alpha fluorescence, 24 h; activation: active compounds read high;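 also: series mostly up to about 56 µM; 0% = DMSO vehicle and 100% = reference activator; nearly all actives have a fitted effect of over 75% in size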
Method in brief: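 NCI-H358 cells pre-induced 24 h with 10 ng/ml doxycycline to express N-terminal eGFP-delta133p53alpha, then dosed 24 h at 37C without doxycycline; fixed, Hoechst-stained, GFP intensity by laser scanning cytometry, normalized to DMSO (0%) and 57.5 uM 5-azacytidine (100%).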

[2] = target: Aldehyde dehydrogenase, mitochondrial (Homo sapiens) (UniProt P05091); experiment: qHTS for Inhibitors of the Aldehyde Dehydrogenase Family (ALDH2) Primary screen (AID 2061308);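 also: plate controls were vehicle for no effect and reference inhibitor for full effect; nearly all actives have a fitted effect of over 55% in size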
[3] = target: Retinaldehyde dehydrogenase 3 (Homo sapiens) (UniProt P47895); experiment: qHTS for Inhibitors of the Aldehyde Dehydrogenase Family (ALDH1A3) Primary screen (AID 2061315);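 also: plate controls were DMSO vehicle for no effect and reference inhibitor for full effect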

Chain of Cellular tumor antigen p53 (Homo sapiens) (P04637 whole entry, looked up): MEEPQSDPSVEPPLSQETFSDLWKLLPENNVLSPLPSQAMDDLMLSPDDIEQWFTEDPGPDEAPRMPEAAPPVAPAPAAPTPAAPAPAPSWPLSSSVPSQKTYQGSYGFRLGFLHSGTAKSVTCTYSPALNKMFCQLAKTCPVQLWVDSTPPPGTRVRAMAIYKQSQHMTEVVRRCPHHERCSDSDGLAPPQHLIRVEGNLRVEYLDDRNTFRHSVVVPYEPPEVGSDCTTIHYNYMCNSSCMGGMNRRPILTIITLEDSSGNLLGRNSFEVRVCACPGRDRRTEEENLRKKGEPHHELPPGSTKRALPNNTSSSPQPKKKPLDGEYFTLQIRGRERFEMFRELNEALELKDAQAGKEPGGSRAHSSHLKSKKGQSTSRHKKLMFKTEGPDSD

COc1cc(C)c(C(=O)O[C@H]2[C@@H](O)[C@H](n3ccc(=O)[nH]c3=O)O[C@@H]2CO)c(OC)c1
inactive: activation [1] -3.05% | Potency [2] | Potency [3]

CCC1=C(C)C(=O)C(C)CC12C(=O)CCC2C(=O)O (centres undefined)
inactive: activation [1] -11.5% | Potency [2] | Potency [3]

C[C@]1(OC(=O)/C=C/c2ccc(O)cc2)C[C@@H](O)[C@]2(O)C=CO[C@@H](O[C@@H]3O[C@H](CO)[C@@H](O)[C@H](O)[C@H]3O)C12 (some centres undefined)
inactive: activation [1] 3.57% | Potency [2] | Potency [3]

O=C1NC(Cc2ccc(O)cc2)C(=O)N2CCCC12 (centres undefined)
inactive: activation [1] -19.8% | Potency [2] | Potency [3]

CC1(C)CC2C3=CCC4C5(C)CCC(OC6OC(CO)C(O)C(OC7OC(CO)C(O)C(OC8OC(CO)C(O)C(OC9OC(COC%10OC(CO)C(O)C(O)C%10O)C(O)C(O)C9O)C8O)C7O)C6O)C(C)(C)C5CCC4(C)C3(C)CCC2(C(=O)O)CC1O (centres undefined)
inactive: activation [1] -24.4% | activity change, negative = inhibition [2] 8.77% [at 11.2 µM] | activity change, negative = inhibition [3] 1.03% [at 11.2 µM]

COc1ccc2c(c1)C(=O)N(CCc1ccc(S(=O)(=O)NC(=O)NC3CCCCC3)cc1)C(=O)C2(C)C
inactive: activation [1] -11.7% and 6.33% | Potency [2] | Potency [3]

Nc1nc(-n2cc(C(=O)O)c(=O)c3cc(F)c(N4CC(O)C4)c(Cl)c32)c(F)cc1F
inactive: activation [1] 13% | Potency [2] | Potency [3]

C[C@@H]1C[C@H](O)/C=C/[C@H](O)[C@@H](O)CC(=O)O1
inactive: activation [1] -9.92% | Potency [2] | Potency [3]
